Data reported in the supplement of paper PMC12067093, “Discovery and optimisation of a covalent ligand for TRIM25 and its application to targeted protein ubiquitination” (Chemical Science, 2025).
Targets with the largest changes are over-represented here; the source holds about 21,000 in all.

Compound: CC1Cc2ccccc2N1C(=O)C1CCCN(C1)C(=O)CCl (mixture of isomers) [TRIM25 ligand 11 (diastereomer mixture)]
Assay: probe-labelled cysteine peptide fold change vs DMSO (competition) (log2 fold change); higher = less target engagement (more negative = stronger competition)
Details: THP-1, incubation time: 4 h
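Note: competitive chemoproteomic profiling in live THP-1 cells with an iodoacetamide desthiobiotin (IA-DTB) probe, comparing probe-labelled peptide intensities in compound-treated cells against DMSO-treated controls.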

Target	probe-labelled cysteine peptide fold change (10 µM)	probe-labelled cysteine peptide fold change (50 µM)
ELP3_Q9H9T3_456_CSEETFR (UniProt Q9H9T3)	0.298	0.202
EXOC5_O00471_194_YHDLECQLIQEFTSAQR (UniProt O00471)	0.139	0.157
EHHADH_Q08426_227+233_QHPGCLAQEACVR (UniProt Q08426)	0.147	0.0162
FUBP3_Q96I24_109_IQAESGCK (UniProt Q96I24)	0.00832	0.192
ELP5_Q8TE02_151_LPCTTLCQVLHAVSHQDSCPGDSSSVGK (UniProt Q8TE02)	0.0565	0.114
FAM111B_Q6SJ93_212_LCIYALK (UniProt Q6SJ93)	-0.05	-0.0141
ECM1_Q16610_269_FSCFQEEAPQPHYQLR (UniProt Q16610)	0.855	0.858
EIF1_P41567_94_NICQFLVEIGLAKDDQLK (UniProt P41567)	-1.14	-0.0838
FRRS1_Q6ZNA5_107_NAEDLNGPPIGSFTLIDSEVSQLLTCEDIQGSAVSHR (UniProt Q6ZNA5)	0.66	0.341
FLNB_O75369_991_KVVPCLVTPVTGR (UniProt O75369)	-0.0645	-0.0535
F2_P00734_564_RGDACEGDSGGPFVMK (UniProt P00734)	0.606	0.325
FGD3_Q5JSP0_284_QEVCGNLTLQHHMLEPVQR (UniProt Q5JSP0)	0.0112	-0.0514
FAR2_Q96K12_104+111_EDMQELLSCTNIIFHCAATVR (UniProt Q96K12)	0.0855	0.0839
FTH1_P02794_91_KPDCDDWESGLNAMECALHLEK (UniProt P02794)	0.166	0.847
FBN2_P35556_941_CELDTACPR (UniProt P35556)	0.213	0.26
EIF3K_Q9UBQ5_87_CMIDQAHQEERPIR (UniProt Q9UBQ5)	0.0313	0.0963
FH_P07954_434_LLGDASVSFTENCVVGIQANTER (UniProt P07954)	-0.504	-0.961
EIF3M_Q7L2H7_52_GAEISEENSEGGLHVDLAQIIEACDVCLKEDDK (UniProt Q7L2H7)	0.0157	0.134
EPHX2_P34913_232_VTGIQLLNTPAPLPTSCNPSDMSHGYVTVKPR (UniProt P34913)	0.149	-0.204

Target	probe-labelled cysteine peptide fold change (10 µM)	probe-labelled cysteine peptide fold change (50 µM)
FAM98B_Q52LJ0_220_INDALSCEYECR (UniProt Q52LJ0)	-0.00202	0.0911
FAM111B_Q6SJ93_351_NYYFCSLPR (UniProt Q6SJ93)	-0.00273	0.026
ENOSF1_Q7L5Y1_67_GTEVVVCAVNALAHHVLNK (UniProt Q7L5Y1)	-0.0438	0.0621
ETFDH_Q16134_387_LTFPGGLLIGCSPGFMNVPK (UniProt Q16134)	-0.688	-0.698
FECH_P22830_403_QLTLSCPLCVNPVCR (UniProt P22830)	0.0323	0.0221
F2_P00734_407_WVLTAAHCLLYPPWDK (UniProt P00734)	0.631	0.154
FAM241A_Q8N8J7_2_CSAGELLR (UniProt Q8N8J7)	0.306	0.559
FHL2_Q14192_275_GFLTERDDILCPDCGK (UniProt Q14192)	-0.0813	-0.0756
EDC4_Q6P2E9_838_ETCSTLAESPR (UniProt Q6P2E9)	-0.0668	-0.146
EPRS_P07814_1301+1309_VACVQVVIIPCGITNALSEEDK (UniProt P07814)	-0.162	-0.139
EIF1B_O60739_69_FACNGTVIEHPEYGEVIQLQGDQRK<|>EIF1_P41567_69_FACNGTVIEHPEYGEVIQLQGDQRK (UniProt P41567+O60739)	-0.358	-0.022
FASN_P49327_2369_AKLTPGCEAEAETEAICFFVQQFTDMEHNR (UniProt P49327)	-0.0758	-0.005
EIPR1_Q53HC9_95_VLTCAAVWR (UniProt Q53HC9)	0.109	0.137
EIF3D_O15371_438_WTCCALLAGSEYLK (UniProt O15371)	-0.0143	0.0445
FUBP3_Q96I24_366_CGLVIGK (UniProt Q96I24)	-0.0888	0.0606
EFTUD2_Q15029_476_IEHTYTGGVDSDLGEAMSDCDPDGPLMCHTTK (UniProt Q15029)	-0.11	-0.51
EEF1A1_P68104_411_FLKSGDAAIVDMVPGKPMCVESFSDYPPLGR (UniProt P68104)	0.947	1.14
FNBP1_Q96RU3_511_RQSGLYDSQNPPTVNNCAQDR (UniProt Q96RU3)	0.269	-0.0608
EXOSC8_Q96B26_60_LGNTTVICGVK (UniProt Q96B26)	0.0322	0.0231
